Reference: PMC4336329 (PLoS ONE, 2015)
The whole screen tested about 310,000 compounds, of which about 14,000 (4.5%) showed an effect of 50% or more. The effect is printed as a negative number. The entries come from a sample that favours strong results as a whole.

Target: human ether-à-go-go-related gene (hERG) potassium channel (human, UniProt Q12809)
Assay: primary screen, population patch clamp on CHO cells stably expressing hERG; higher = less effect of the substance
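Also: peak tail current of the secondary pulse compared with the same well before compound.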

Sequence of human ether-à-go-go-related gene (hERG) potassium channel (Q12809 whole entry, looked up): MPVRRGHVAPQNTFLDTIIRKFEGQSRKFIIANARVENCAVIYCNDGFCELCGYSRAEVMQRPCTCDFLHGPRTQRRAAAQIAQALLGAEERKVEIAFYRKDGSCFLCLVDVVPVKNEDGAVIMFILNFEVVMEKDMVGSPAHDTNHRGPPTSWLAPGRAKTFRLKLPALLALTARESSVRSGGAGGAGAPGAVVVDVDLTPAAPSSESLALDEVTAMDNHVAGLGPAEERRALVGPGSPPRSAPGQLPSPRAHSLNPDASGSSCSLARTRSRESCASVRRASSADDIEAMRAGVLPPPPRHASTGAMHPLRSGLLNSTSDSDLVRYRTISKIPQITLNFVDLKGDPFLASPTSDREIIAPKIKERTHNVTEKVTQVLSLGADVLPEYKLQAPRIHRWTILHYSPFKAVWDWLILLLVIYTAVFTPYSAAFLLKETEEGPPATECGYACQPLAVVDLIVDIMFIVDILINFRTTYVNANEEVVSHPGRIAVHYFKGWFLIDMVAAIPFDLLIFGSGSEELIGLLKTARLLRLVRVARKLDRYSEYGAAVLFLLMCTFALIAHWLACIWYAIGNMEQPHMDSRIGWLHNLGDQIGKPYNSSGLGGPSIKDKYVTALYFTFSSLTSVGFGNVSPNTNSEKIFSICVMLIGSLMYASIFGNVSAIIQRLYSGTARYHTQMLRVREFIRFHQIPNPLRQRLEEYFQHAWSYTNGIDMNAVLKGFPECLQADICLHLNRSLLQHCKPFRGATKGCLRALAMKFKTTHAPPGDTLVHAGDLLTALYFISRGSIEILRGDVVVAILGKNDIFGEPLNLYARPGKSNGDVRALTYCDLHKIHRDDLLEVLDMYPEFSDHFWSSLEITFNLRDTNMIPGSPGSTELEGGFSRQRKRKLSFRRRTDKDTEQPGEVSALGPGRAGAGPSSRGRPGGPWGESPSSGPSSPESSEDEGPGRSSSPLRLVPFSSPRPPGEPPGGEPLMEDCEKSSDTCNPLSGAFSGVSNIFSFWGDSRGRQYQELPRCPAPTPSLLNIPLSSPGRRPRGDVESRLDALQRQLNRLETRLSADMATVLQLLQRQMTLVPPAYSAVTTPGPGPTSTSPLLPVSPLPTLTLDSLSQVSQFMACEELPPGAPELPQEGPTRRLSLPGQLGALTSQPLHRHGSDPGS

Structure (SMILES)	hERG current change (%, negative = inhibition) at 10uM [%]
COc1ccc(NC(=O)CN2C(=O)NC(c3ccccc3)(c3ccccc3)C2=O)cc1	-55
Nc1nnnn1/N=C/c1ccccc1OCc1ccccc1	19
Cc1nnc(SCc2ccc(Cl)cc2)n1CC1CCCO1 (stereo not shown)	-3.26
CC(C)(C)C(=O)/C=C(\N)c1ccncc1	1.74
CCN1CCN(c2ccc(S(=O)(=O)N3CCOCC3)cc2NC(=O)CCC(C)C)CC1	-26.3
C#CCOC(=O)CCCNc1ccc([N+](=O)[O-])cc1[N+](=O)[O-]	-51.1
O=C1CC2(CCCC2)Oc2ccc(Cl)cc21	8.19
CCN(CC)CCCN(C(=O)c1ccco1)c1nc(-c2ccc(C)cc2)cs1.Cl	-84.1
COc1ccc(-n2nc(C(=O)NCC(=O)NC(C)C)c3ccccc3c2=O)cc1	13.7
Br.C=CCN1C(c2ccc(OCC)cc2)=CS/C1=C(\C#N)c1nnc2n1CCCCC2	-37.9
COC(=O)c1c(NC(=O)CCCC(=O)O)sc2c1CCCCC2	12.2
CCN(CC)CCCNC(=O)COc1ccc2oc3c(c2c1)CCCC3.Cl	-45.7
Cc1cccc(Nc2nc(N)c([N+](=O)[O-])c(N3CCN(C)CC3)n2)c1	-48
COC(=O)c1ccc(N2CCN(C(=O)C3CC3)CC2)c([N+](=O)[O-])c1	-7.61
C/C(=C1\SC(N2CCOCC2)=NC1=O)c1ccc(C)cc1	-10.8
CSc1nc2c(c(=O)[nH]1)C(c1ccncc1)C(C(=O)OC(C)C)=C(C)N2 (stereo not shown)	-0.441
CCC(=O)Nc1ccc2c(c1)nc(CCN1CCN(c3ccccn3)CC1)n2C	-18.3
S=c1nc(-c2ccccc2)n(CCN2CCOCC2)c2c1CCCC2	-13.4
Cc1ccc(NC(=O)C2CC(=O)Nc3nncn32)cc1 (stereo not shown)	14.4
CCOc1ccc(-c2cc(C(=O)N/N=C(\C)c3cccnc3)c3ccccc3n2)cc1	10.6
COc1cc(NC(=O)CN2CCN(CC(=O)Nc3ccccc3OC)CC2)cc(OC)c1	0.0651
CCOc1ccc(C(=O)NCC(=O)NCC(c2ccc(OC)cc2)N2CCCC2)cc1 (stereo not shown)	-4.71
COc1ccc(-n2c(-c3ccco3)nc3c(cnn3-c3ccc(C)cc3)c2=O)cc1	1.88
Cc1cccc(OCCC(=O)Nc2cc(S(=O)(=O)N3CCCCC3)ccc2N2CCOCC2)c1	6.71
COCCn1c(SCC(=O)Nc2cccc(C)n2)nnc1-c1ccco1	-11.5
Cl.Nc1nonc1C(=O)NCCNCc1cc(Br)ccc1OCc1ccc(F)cc1	-38.2
O=C(O)C(=O)O.O=C(c1cccc(Cl)c1)N1CCN(Cc2c[nH]c3ccccc23)CC1	-20.4
CN(C)C(=S)Nc1ccc([N+](=O)[O-])cc1	-0.053

Structure (SMILES)	hERG current change (%, negative = inhibition) at 10uM [%]
CC(OC(=O)c1cccc(-n2cnnn2)c1)C(=O)Nc1cccc(Cl)c1 (stereo not shown)	-2.88
O=C1NC(=S)N(c2ccc(Cl)cc2)C(=O)/C1=C/N1CCN(C(=O)c2ccco2)CC1	7.25
CN(C)c1cc(NC(=O)CN2CCCC2)c2ccccc2n1.O=C(O)C(=O)O	-10.3
CCCC(=O)Nc1c2c(nn1-c1cccc(Cl)c1)CS(=O)(=O)C2	-53.4
CN1CCN(c2nc3c(c(=O)[nH]c(=O)n3C)n2Cc2cccc3ccccc23)CC1	-27.6
CN(CCc1ccccn1)C(=O)c1ccc(OC2CCN(Cc3ccccn3)CC2)cc1	4.04
COc1ccc(CN2CN(c3ccc(Cl)cc3)C(=O)N(n3cnnc3)C2)cc1	-38.6
COc1ccc(C(=O)N2CCN(C3CCCCC3)CC2)cc1OC.O=C(O)C(=O)O	-73.6
COC(=O)c1cn(S(=O)(=O)c2ccccc2)c2ccccc12	13
CC1CCN(CCOCCOc2ccc(Br)cc2Cl)CC1.O=C(O)C(=O)O	-75.5
Cc1cc(Nc2cccc([N+](=O)[O-])c2)c2ccccc2n1	-76.9
CC1CCN(c2ccc(/C=N\Nc3nncn3N)cc2[N+](=O)[O-])CC1	-5.89
C=CCn1c(=O)/c(=C/c2ccc(Cl)cc2)s/c1=C(/C#N)c1nnc2n1CCCCC2	-43
Cc1cc(C)n(-c2cc(N3CCN(C(=O)c4cccc(F)c4)CC3)ccc2[N+](=O)[O-])n1	-67.9
CCN(CC)CCc1nc(-c2ccccc2)no1.O=C(O)CC(O)(CC(=O)O)C(=O)O	-10.6
Cn1cc(/C(Cc2ccccc2)=N\O)c2ccccc21	4.78
Cc1cc(C(=O)OCC(=O)Nc2cccc(S(N)(=O)=O)c2)c2ccccc2n1	-4.62
COc1ccccc1N1CCN(C(=O)CCn2c(=O)[nH]c3ccsc3c2=O)CC1	8.71
CCOc1ccc2nc(N3CCC(C(=O)N4CCN(C(=O)c5ccco5)CC4)CC3)sc2c1	-81.7
CCOc1ccc(NC(=O)NCCN2CCN(c3cccc(C)c3C)CC2)cc1	-24.3
O=c1c2cn[nH]c2nc(SCc2cc(=O)n3cc(Br)ccc3n2)n1-c1ccc(Br)cc1	-24.8
CC(CC(=O)N1CCN(c2ccccc2)CC1)S(=O)(=O)c1ccc2c(c1)NC(=O)CO2 (stereo not shown)	-20.1
COc1ccc(C(CNC(=O)c2cc3ccccc3cc2O)N2CCOCC2)cc1 (stereo not shown)	-3.36
CC1(C)CC(N2CCOCC2)=CC(=[N+]2CCOCC2)C1.[I-]	8.01
CCOC(=O)N1CCN(C(=O)CSc2nnc(-c3ccccc3OC)o2)CC1	-12.9
CCN1CCN(c2nc(Nc3ccc(C)c(C)c3)nc(N)c2[N+](=O)[O-])CC1	-75
CCc1ccc2c(CN(C)Cc3ccc(OC(F)F)c(OC)c3)cc(=O)oc2c1	-72.5
